# From PubChem BioAssay
# An excerpt weighted towards active compounds, which were near 3.3% of everything screened.
# Sm TGR block = blocks Schistosoma mansoni thioredoxin glutathione reductase; Q962Y6; purified TGR, DTNB reduction, TNB absorbance 405 nm; Potency, µM (top dose mostly 114 µM), for inactives: top-dose activity change, negative = inhibition, most hits filed as inhibitors; 360,000 compounds, 3% hits; AID 485364; note: nearly all actives have a fitted effect of over 60% in size
#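 TGR 20 nM + NADPH 100 uM (dispensed conc.), cpd preinc 15 min RT; start with NADPH (500 uM addition) then DTNB (15 mM addition). Kinetic TNB absorbance, 405 nm filter. Four-parameter Hill fit across titration.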
# AmpC inh detg = blocks E. coli AmpC beta-lactamase in detergent assay | P00811 | AmpC hydrolysis of nitrocefin, absorbance 480 nm, 0.01% Triton | Potency, µM (highest dose often 114 µM), without a hit: top-dose activity change, negative = inhibition, hits mostly inhibitors | 370,000 compounds, 0.041% hits;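 note: 0% = no-compound wells and -100% = no-enzyme wells; nearly all actives have a fitted effect of over 25% in size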
# Target sequence (P00811 whole entry, looked up): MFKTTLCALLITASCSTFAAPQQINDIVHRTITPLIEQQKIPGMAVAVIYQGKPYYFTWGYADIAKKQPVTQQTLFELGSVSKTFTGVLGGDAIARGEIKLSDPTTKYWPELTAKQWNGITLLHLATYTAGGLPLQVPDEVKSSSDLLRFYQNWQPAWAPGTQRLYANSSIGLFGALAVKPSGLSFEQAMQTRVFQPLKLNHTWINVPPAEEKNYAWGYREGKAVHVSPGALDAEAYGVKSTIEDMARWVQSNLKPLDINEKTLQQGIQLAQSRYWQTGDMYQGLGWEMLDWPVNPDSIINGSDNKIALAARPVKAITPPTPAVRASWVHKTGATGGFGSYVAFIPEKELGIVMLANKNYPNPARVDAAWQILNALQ
#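 20 mM phosphate pH 7.0 + 0.01% (detergent screen) or 0.0001% Triton X-100; 5.3 nM AmpC reagent; cpd preinc 15 min RT; nitrocefin (800 uM stock) to start; A480 q20 s × 4 min; Activity was normalised to no-enzyme and no-compound control wells.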
# AmpC no deterg = AmpC beta-lactamase inhibition without detergent. Potency, µM (series often up to 57.1 µM), for inactives: at the highest dose activity change, negative = inhibition, actives largely listed as inhibitors. AmpC nitrocefin hydrolysis, absorbance 480 nm, 0.0001% Triton. P00811. 330,000 compounds, 0.52% hits;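 note: plate controls were no compound for no effect and no enzyme for full effect; nearly all actives have a fitted effect of over 20% in size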
#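 AmpC (5.3 nM in the dispensed reagent) in 20 mM phosphate pH 7.0 with 0.01% (detergent screen) or 0.0001% Triton X-100 was preincubated with compounds for 15 min at room temperature. Nitrocefin was then added from an 800 uM solution, and hydrolysis was followed at 480 nm.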
# * marks the source's active call; other numbers are inactive results; ? = inconclusive; . = no result given; [ ] = another dose, or the depositor's remark. Calls come from the whole dose curve; as a rule, active = well fitted curve in the direction sought with a large enough effect; inconclusive = small, poorly fitted or top-dose-only effect, or another doubt; inactive = no such curve, though single readings can be large; an effect the other way counts as inactive or inconclusive. Unless noted, % is set by controls: 0 for no effect and ±100 for the full control effect; potency is the fitted concentration of half-maximal effect.
SMILES,Sm TGR block,AmpC inh detg,AmpC no deterg
COc1ccc(OC)c(NC(=O)Cn2c(CCC(=O)O)ccc2-c2cccs2)c1,?,-9%,.
CC(=O)Oc1ccc(N2C(=O)C3C4C=CC(C5CC45)C3C2=O)cc1[N+](=O)[O-] (configuration not stated),10µM*,-11%,-22%
O=C(OCC(=O)N1CCc2ccccc21)C1=COCCO1,22µM*,?,3%
CC(=O)C1=C(O)C(=O)N(CCc2c[nH]c3ccccc23)C1c1ccco1 (configuration not stated),40µM*,-3%,-27%
CCCNC(=O)Cn1nc(-c2ccc(C)c(C)c2)c2cnc3ccc(OC)cc3c21,-11%,20%,.
COc1ccc(NC(=O)c2cccc(Oc3ccc([N+](=O)[O-])cc3Cl)c2)cc1,0%,?,2.5µM*
Cc1c(Br)c(O)c(Br)c(O)c1/C=N/n1c(-c2ccccc2)n[nH]c1=S,35µM*,-2%,-21%
COc1ccc(Nc2ncnc3c2nc2n3CCCC2)cc1Cl,0%,-1%,.
Cc1nn(Cc2ccccc2)c(C)c1C=C1C(=O)NC(=S)NC1=O,7.9µM*,-10%,-13%
O=C(NCc1ccccc1)C(c1ccc(O)cc1)N(C(=O)c1cnccn1)c1ccccc1 (configuration not stated),6%,?,-20%
CCNCc1ccccc1OCc1ccccc1,3%,5%,-10%
CCCCSCCCNC(=O)c1cn(CC)c2ccc(S(=O)(=O)N(C)C3CCCCC3)cc2c1=O,-1%,3%,.
O=C(/C=C/c1ccccc1)NC(=S)Nc1ccc(N2CCOCC2)c(Cl)c1,0%,-1%,-20%
O=C(Nc1ccc(S(=O)(=O)Nc2nccs2)cc1)c1nn(-c2ccccc2)ccc1=O,2%,?,-38%
CCOc1cc(C(=O)Nc2cc3c(cc2N2CCCC2)n(C)c(=O)c(=O)n3C)cc(OCC)c1OCC,50µM*,4%,.
Cc1c(Cl)cccc1NC(=O)CC(c1ccc(F)cc1)N1Cc2ccccc2C1=O (configuration not stated),0%,2%,.
COc1ccc(OCC(=O)OCC(=O)NCc2ccco2)cc1,19%,-19%,-1%
Cn1cc(C(=O)N/N=C/c2ccc([N+](=O)[O-])cc2)c2ccccc21,-1%,-3%,-32%
CCCCOc1ccc(C(=O)NCC2(N3CCN(C)CC3)CCCCC2)cc1,-9%,11%,.
CC(C)(C)OC(=O)N1CCC(c2nnc(SCc3cccc(Cl)c3)o2)CC1,1%,3%,.
O=C(C1=NNC2C(=O)N(c3ccccc3)C(=O)C12)c1nc(Cl)ccc1Cl (configuration not stated),10%,-15%,-10%
COc1cc(CN(C(=O)COc2ccc(Br)cc2)c2ccccn2)cc(OC)c1OC,2%,-2%,.
Cn1c(SCC(=O)OCc2ccccc2)nnc1-c1ccco1,?,-8%,-6%
COc1cccc(-c2cc(C(=O)NCc3ccccc3)[nH]n2)c1,14%,-3%,.
CCCC(=O)NC(Nc1c(C)n(C)n(-c2ccccc2)c1=O)C(Cl)(Cl)Cl (configuration not stated),.,-4%,1%
SMILES,Sm TGR block,AmpC inh detg,AmpC no deterg
COC(=O)c1ccc(N2C(=O)CC(N3CCOCC3)C2=O)cc1 (configuration not stated),?,?,-11%
CCn1c(O)c(C2=c3ccccc3=NC2=O)c2cc(Br)ccc21,6%,8%,-26%
Cc1cccc(C(=O)N2CCC(N3CCN(Cc4ccc(F)cc4)C(=O)C3=O)CC2)c1,-11%,4%,.
O=S(=O)(c1ccccc1)c1nc(-c2ccccc2)oc1N1CCCC1,-23%,8%,-18%[2.29 µM]
CCOCCCNC(=O)Cn1ncc2c([nH]c3ccccc32)c1=O,7%,15%,.
CCOc1cc(C(c2c(C)[nH]n(-c3ccccc3)c2=O)c2c(C)[nH]n(-c3ccccc3)c2=O)ccc1O,3.2µM*,-3%,.
O=C(CCN1CCN(c2ccc([N+](=O)[O-])cc2)CC1)c1ccc(Cl)cc1,?,2%,-12%
COc1cc(NC(=O)c2cc3nc(-c4ccc(C)cc4)cc(C(F)(F)F)n3n2)cc(OC)c1OC,-11%,3%,.
Cc1ccc(/C=C/C2=Cc3c(sc(NC(=O)CSc4n[nH]c(N)n4)c3C#N)C(C)(C)C2)o1,2.5µM*,-7%,13µM*
CC1(C)CC(=O)C(N=Nc2cccc([N+](=O)[O-])c2)=C(O)C1,?,-3%,-1%
CSc1ccccc1NC(=O)c1noc2c1CCC2,-30%,25µM*,-57%
Cc1ccc(-c2cc(C(=O)O)c3cc(Br)ccc3n2)o1,2µM*,-13%,-26%
CCOC(=O)c1c(C)[nH]c(C)c1S(=O)(=O)NCC(=O)N1CCN(c2cccc(C)c2)C(C)C1 (configuration not stated),-10%,-2%,.
Cc1cc(NC(=O)CSCC(=O)OCC(=O)Nc2ccc(OC(F)F)cc2)no1,-4%,1%,-12%
CCCCC[C@H](O)/C=C/[C@H]1C=CC(=O)[C@@H]1C/C=C\CCCC(=O)O,40µM*,?,168%
C=CCc1ccccc1OCC(O)CNC1CCCC1 (configuration not stated),2%,0%,-5%
O=C(Nc1ccccc1)c1nnsc1S(=O)c1ccc(Cl)cc1 (configuration not stated),0.1µM*,?,14µM*
COc1ccc(S(=O)(=O)N2CCCC2CNC(=O)C(=O)NCc2ccccc2Cl)cc1 (configuration not stated),-4%,-18%,28µM*
CCN1CCc2nc(SCC(=O)Nc3ccc(OC)cc3)c(C#N)cc2C1,-15%,?,-1%
C/C(CCC(=O)OC[C@H]1O[C@H](C#Cc2ccccc2)C=C[C@@H]1Oc1ccc(C)cc1)=N\O[C@@H](C)CN1CCCCc2nc(C)c(C)cc21,35µM*,1%,157%
COc1cc2c(cc1OC)C(COc1ccc(F)cc1)N(C(=O)Cc1ccc(F)cc1)CC2 (configuration not stated),5%,7%,.
CCc1ccccc1NC(=O)CSc1nc2c(oc3ccccc32)c(=O)n1-c1ccccc1,5%,14%,.
Cc1ccccc1N(CC(=O)NCCSCc1ccco1)S(C)(=O)=O,22µM*,-15%,19%
O=C(Nc1cnc2sccn2c1=O)c1ccc(Cl)cc1Cl,-21%,-3%,-12%
CCCn1c(=O)n(-c2ccccc2)c(=O)c2sc3ccccc3c21,-2%,-8%,.
SMILES,Sm TGR block,AmpC inh detg,AmpC no deterg
CCOc1ccc(S(=O)(=O)N(C(=O)c2ccncc2)c2ccc3oc(C)c(C(=O)OC)c3c2)cc1,1%,-10%,.
COc1ccc(-c2nc(S(=O)(=O)c3ccccc3)c(N3CCOCC3)o2)cc1,40µM*,-13%,-2%
Cc1ccc(-c2csc(=S)n2CC(=O)OCC(=O)NC(C)C(C)C)cc1 (configuration not stated),0%,-14%,70%
COc1ccc(NC(=O)C2CCN(S(=O)(=O)c3cccc(-c4noc(C)n4)c3)CC2)cc1OC,2%,1%,.
CCOC(=O)c1cnc2c(C)c(C)ccc2c1NCCN1CCOCC1,6%,?,-2%
S=c1nc(-c2ccccc2)n(Cc2ccco2)c2c1CCCC2,35µM*,-3%,-41%
CCc1ccc(C(=O)c2cn(CC(=O)NCc3ccc(C)cc3)c3nc(C)ccc3c2=O)cc1,-1%,-11%,.
CCCN(CCC)CCCNC(=S)Nc1ccc2nc(N3CCCC3)cc(C)c2c1,45µM*,9%,34%
